Assay outcomes from PubChem.
Pf growth 96h = P. falciparum growth inhibition at 96 hours; hit rate 6.9% among 320,000; Potency, µM (top dose mostly 28.7 µM), without a hit: at the highest dose activity change, negative = inhibition, most hits filed as inhibitors; P. falciparum luciferase reporter growth, 96 h; AID 504834
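Luminescence readout: decreased luciferase signal marks inhibited growth of reporter-expressing P. falciparum in infected red cells (2% hematocrit, 0.05% parasitemia final), exposed to compound two generations (96 h, 37 C, 5% CO2).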
Vaccinia Venus = inhibitors of vaccinia virus (Venus reporter); hit rate 0.46% among 330,000; Potency, µM (titrated, usually from 36.5 µM), without a hit: top-dose activity change, negative = inhibition, usual class: inhibitors; Vaccinia virus Venus reporter expression, fluorescence; AID 720580; calls by dose curve; tested in A549 cells; further: nearly all actives have a fitted effect of over 30% in size
Pf growth 48h = inhibits P. falciparum growth in the first generation, 48 h | P. falciparum luciferase growth in erythrocytes, 48 h | hit rate 5.9% among 310,000 | Potency, µM (titrated, usually from 28.7 µM), inactives show at the top dose activity change, negative = inhibition, usual class: inhibitors
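Growth was read as firefly luciferase luminescence after a 48 h, 37 C, 5% CO2 exposure of compounds to reporter-bearing P. falciparum cultures (0.1% parasitemia, 2% hematocrit final) in Albumax-supplemented RPMI 1640.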
VACV mCherry inh = inhibitors of vaccinia virus infection (mCherry reporter signal). Vaccinia virus mCherry reporter infection, fluorescence. Potency, µM (series often up to 36.5 µM), for inactives: at the highest dose activity change, negative = inhibition, usual class: inhibitors. hit rate 0.63% among 310,000. AID 720579; calls by dose curve; tested in A549 cells; further: nearly all actives have a fitted effect of over 35% in size
AMA1-RON2 inh = inhibitors of Plasmodium falciparum AMA1-RON2 interaction. hit rate 0.2% among 360,000. AlphaScreen AMA1-biotinylated RON2 peptide binding. Potency, µM (highest dose often 58.2 µM), for inactives: at the highest dose activity change, negative = inhibition, most hits filed as inhibitors;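 further: 0% = vehicle wells and -100% = peptide control; nearly all actives have a fitted effect of over 45% in size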
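AMA1 (3D7) with his tag at 25 nM final met compounds first, then biotinylated RON2 peptide at 25 nM; detection used donor plus acceptor beads, 10 µg/mL apiece, read by AlphaScreen after 30 min at room temperature.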
* marks the source's active call; other numbers are inactive results; i = inactive; ? = inconclusive; . = no result given; ! = not confirmed by another sample; [ ] = dose if it differs, or a comment. Hits are enriched below; roughly 8.7% of the tested compounds scored in any of these assays. Unless noted, the call rests on the fitted dose curve; in most records, active means well fitted curve in the direction sought with a large enough effect; inconclusive means small, poorly fitted or top-dose-only effect, or another doubt; inactive means no such curve, though single readings can be large; an effect the other way counts as inactive or inconclusive. Unless noted, on the % scale 0 is the no-effect control and ±100 the full control effect; potency means the concentration at half of the fitted maximal effect.

SMILES	Pf growth 96h	Vaccinia Venus	Pf growth 48h	VACV mCherry inh	AMA1-RON2 inh
O=C(c1ccco1)N1CCN(C(=O)c2cc(-c3ccncc3)nc3ccc(Br)cc23)CC1	.	15%	.	.	4%
Nc1nc(COC(=O)C2CCN(C(=O)c3ccc(Cl)cc3)CC2)nc(Nc2ccccc2)n1	?	.	?	.	18%
CCN(CC)CCn1c(=S)[nH]c2ccc(Cl)cc2c1=O	-1%	-10%	12µM*	-4%	22%
O=C(Nc1ccc(C(=O)N2CCCCC2)cc1)c1ccc(Br)cc1	4.1µM*	?	?	.	-1%
CC(C)(C)C(=O)NCCc1csc2nc(-c3ccc(F)cc3)nn12	.	-12%	.	-22%	.
CCC1Oc2ccc(C)cc2N(CC(=O)NCCc2ccccc2)C1=O (stereo not drawn)	.	-8%	.	1%	.
COc1ccc(NS(=O)(=O)c2cc(NC(=O)c3cccc(OCc4c(C)noc4C)c3)ccc2OC)cc1	6.6µM*	-29%	9.3µM*	?	7%
Cn1c2ccccc2c(=O)c2ccc(C#Cc3ccccn3)cc21	10µM*	-21%	?	-4%	-14%
Nc1c(C(=O)O)sc2nc3c(cc12)CCCC3	29%	.	31%	.	13%
CCOc1ccc(N2C(=O)CC(N(CCc3ccc(S(N)(=O)=O)cc3)C(C)=O)C2=O)cc1 (stereo not drawn)	8%	-2%	3.7µM*	-27%	20%
CCOCCCNS(=O)(=O)c1ccc(NC(=O)CN2C(=O)c3ccccc3C2=O)cc1	?	8%	-5%	i	-10%
CC(C)NC(=O)Cn1cnc2c(cnn2-c2ccc(F)cc2)c1=O	11%	-16%	-1%	-22%	5%
COc1cc(C(=O)Nc2ccc(S(=O)(=O)Nc3cnc4ccccc4n3)cc2)cc(OC)c1OC	12µM*	.	?	.	-1%
COc1ccc(-c2cc(C(F)(F)F)n3nc(C(=O)Nc4sc5c(c4C#N)CCC(C)C5)cc3n2)cc1OC (stereo not drawn)	.	-9%	.	-16%	.
CCC1CCCCN1C(=O)CSc1nc2c([nH]c3ccccc32)c(=O)n1C (stereo not drawn)	-1%	1%	9.3µM*	-14%	-2%
CCN(CC)c1c([N+](=O)[O-])c(=O)sc2ccccc12	15%	-11%	-50%	-2%	-1%
O=C(CSc1nnnn1-c1ccccc1)NCC1(N2CCCCC2)CCCCC1	?	.	?	.	-11%
Cc1ccc(C)c(NC(=O)CCCn2c(C)c3cnn(-c4ccccc4)c(=O)c3c2C)c1	.	-14%	.	-1%	.
COc1ccc(C(=O)N2CC(=O)Nc3ccc(C)cc3C2c2ccccc2)c(OC)c1 (stereo not drawn)	.	-14%	.	-9%	.
COc1ccc(-c2csc(NNC3=NCCCCC3)n2)cc1	0%	-3%	12µM*	1%	1%
CCOC(=O)c1cc(-c2ccc(C)cc2)n(CC(=O)NC2CCCCCC2)c1C	.	-9%	.	-9%	.
CCC(=O)O[C@@]1(C(=O)SCF)[C@@H](C)C[C@H]2[C@@H]3C[C@@H](F)C4=CC(=O)C=C[C@@]4(C)[C@]3(F)[C@@H](O)C[C@]21C	4.1µM*	.	5.7µM*	.	.
CCCc1cc(NCc2ccccn2)n2nc(C)c(-c3ccccc3)c2n1	13µM*	-26%	2.6µM*	-26%	96%
COc1ccccc1COCC(O)CN(Cc1ccco1)Cc1ccccc1O (stereo not drawn)	5.2µM*	-13%	8.3µM*	-13%	2%
COc1ccc(CCNC(=O)CCc2c(C)nc3c(c(C)nn3-c3ccc(C)cc3)c2C)c(OC)c1	.	-25%	.	-25%	.
SMILES	Pf growth 96h	Vaccinia Venus	Pf growth 48h	VACV mCherry inh	AMA1-RON2 inh
CCCCn1c2ccccc2c2nnc(SCC(=O)NC3=NN=C(c4ccccc4)CS3)nc21	?	.	2.9µM*	.	.
Cc1cccc(OCC(=O)Nc2c(C(=O)N3CCN(c4ccccc4)CC3)oc3ccccc23)c1	.	-12%	.	-14%	.
O=C(CN1CCN(C(C(=O)Nc2cc(C(F)(F)F)ccc2Cl)c2ccccc2)CC1)NC1CC1 (stereo not drawn)	.	.	.	.	-4%
Cc1cnc2ccccc2c1C	.	-4%	.	-14%	.
CC(=O)Nc1ccc(N2CCOCC2)c(S(=O)(=O)Nc2ccccc2Cl)c1	.	-19%	.	-8%	-6%
COc1ccc(C(=O)N2CCc3cc(OC)c(OC)cc3C2)cc1OC	?	.	17%	.	6%
CC(=O)c1ccc(NC(=O)c2ccc3c(=O)n4c(nc3c2)CCCCC4)cc1	18%	.	?	.	10%
CC1=C(C(=O)Nc2cccc(Cl)c2)C2(CCCCCC2)OC1=O	.	-16%	.	-9%	.
Cc1ccc(C(=O)CSc2nnc(CNc3nc(-c4ccccc4)cs3)n2C)cc1	13µM*	-27%	?	?	3%
CCN(Cc1ccccc1)Cc1c(O)ccc2c(=O)c(-c3ccccc3Cl)coc12	.	4%	.	6%	.
CCOC(=O)C1CCN(S(=O)(=O)c2ccc3c(c2)CC(=O)N3C)CC1	-6%	-14%	2.1µM*	-15%	-12%
O=C(O)c1cc(Cl)ccc1-c1ccc(/C=C/c2cc(C(F)(F)F)[nH]c(=O)n2)o1	9.3µM*	2%	9%	i	4%
Cc1ccc(C2Oc3ccccc3C3=C2C(c2cccs2)n2ncnc2N3)cc1 (stereo not drawn)	?	.	12µM*	.	-4%
O=C1C=C(N2CCCCC2)C2(CCCCC2)O1	19%	-2%	-6%	i	-9%
CCOC(=O)c1cccnc1SCC(=O)N(CC)c1cccc(C)c1	12µM*	-10%	.	-3%	7%
O=C(Nc1cccc(F)c1)c1ccc(-c2ccccc2C(F)(F)F)o1	15µM*	.	?	.	.
CCc1ccc(OCC(=O)Nc2cc(-c3ccc(C)cc3)no2)cc1	.	-8%	.	-11%	.
COc1ccc2[nH]c(=O)c(CN(Cc3ccco3)C(c3nnnn3Cc3ccccc3)C(C)C)cc2c1 (stereo not drawn)	3.3µM*	.	.	.	-11%
O=C(Oc1ccc(C(=S)N2CCCCC2)cc1)c1ccccc1	?	-9%	7%	-5%	-9%
CN(CC(=O)Nc1cccc(F)c1)C(=O)c1ccccc1CCc1ccccc1	?	?	6.6µM*	?	-13%
Cc1oc(-c2cccc(Br)c2)nc1Cn1c(SCc2cccc(F)c2)nc2cccnc21	.	-8%	.	-4%	.
CC(=O)c1c(C)[nH]c(C(=O)NCCC2=CCCCC2)c1C	?	?	.	?	3%
CCCCn1c(-c2cccc(Br)c2)nc2cc3[nH]c(=O)c(C(C)C)nc3cc21	6.6µM*	?	?	?	15%
COc1ccc(C2NC(=O)c3sc(=S)n(-c4ccccc4)c3N2)cc1 (stereo not drawn)	.	-4%	?	.	5%
Cc1c(OC(C)C(=O)NCc2cccnc2)ccc2c3c(c(=O)oc12)CCCC3 (stereo not drawn)	12µM*	.	-16%	.	3%
